From PubChem
A selection: hits, their analogues and other compounds. The true share with any hit is near 3.4%.
Vif inh: HIV Vif self-association inhibitors, primary screen, imaging, HEK293T, single point; HEK293T cells, Vif self-association by quenched fluorescence, 24 h; inhibition, % at 7.49 µM; AID 602346, 2012; hit rate 0.35% among 340,000; in the data active means inhibition above about 50%, passing the limit was not always enough; inconclusive means no clear call, values can overlap the other calls; inactive means below about 31%
HSF1 inh: HSF1 inhibitors in luciferase reporter cells, primary screen, cell-based, NIH3T3, luminescence; NIH3T3-HGL HSE-luciferase, MG132-induced, luminescence 8 h; hits give low values; activity change, negative = inhibition, % at 7.5 µM (by protocol); hit rate 0.77% among 300,000;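 active means more than half of replicate wells show activity change below -50%, luminescence cut by over half; inconclusive means some wells, but at most half, below -50%; inactive means no replicate well below -50%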;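 further: luciferase reports HSF-1 transcriptional activity via heat shock element; 0% = median of DMSO wells and -100% = zero luminescence signal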
HSF1 activator: HSF-1 activators, primary screen, NIH3T3-HGL cells, MG132 stress, luminescence, single point; NIH3T3-HGL HSF-1 luciferase reporter, 8 h; 100% = twice DMSO control signal; activation, % at 9 µM; hit rate 1.7% among 300,000; AID 504408, 2011;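 active means mean replicate activation of at least 50% with a set share of replicates each reaching 50%; inconclusive means only one of those two conditions met; inactive means mean below 50% and too few replicates reaching it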;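 further: 0% = median of the neutral control wells and 100% = twice that signal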
esBAF inh: Bmi1 luciferase reporter increase in mESCs, primary screen, esBAF inhibitor project, mouse ES cells, Bmi1 luciferase knock-in, single point | 24 h; 100% = twice the neutral-well signal | reporter increase, % at 12.5 µM | hit rate 2% among 350,000; in the data active means activation above about 40%; inconclusive means no clear call, values can overlap the other calls;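 further: 0% = median of the plate's neutral control wells and 100% = double that signal; a rise in the Bmi1 reporter signal indicates esBAF inhibition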
* hit, by the source's call; ? = inconclusive; . = no result shown.

SMILES | Vif inh | HSF1 inh | HSF1 activator | esBAF inh
CCCn1c(N)c(N(CCOC)C(=O)c2ccc([N+](=O)[O-])cc2Cl)c(=O)[nH]c1=O | 66.6* | -13.7 | -10.3 | -5.1
Cc1ccc(-c2nc3cc(N)ccc3o2)cc1 | -9.1 | 9.6 | 4.2 | -20.1
O=C(CC(c1ccco1)S(=O)(=O)c1ccccc1)c1ccc(F)cc1 (configuration not stated) | -4.1 | 121.0 | 220.4* | 0.9
COc1ccc(CN2C[C@H](O)COC[C@H]3O[C@@H](CC(=O)NCCN4CCCC4)CC[C@@H]32)cc1 | . | . | . | -1.1
CC1CCCC(C)N1C(=O)c1cc(-c2ccc(Cl)c(Cl)c2)on1 (configuration not stated) | -12.2 | -0.2 | 5.7 | 79.7*
C[C@H]1CN([C@@H](C)CO)C(=O)c2cc(NC(=O)Nc3ccc(F)cc3)ccc2O[C@H]1CN(C)C(=O)Nc1ccc(C(F)(F)F)cc1 | . | . | . | -0.9
CC1=C(C(=O)Nc2ccccc2C)C(c2cccs2)NC(=S)N1 (configuration not stated) | -8.3 | -50.8* | -61.8 | .
Cc1noc(C)c1NC(=O)Nc1ccc2c(c1)CC(=O)N([C@@H](C)CO)C[C@H](C)[C@@H](CN(C)S(=O)(=O)c1ccccc1)O2 | . | . | . | -10.0
CCN(c1ccccc1)c1nc2ccsc2c(=O)s1 | -10.8 | . | . | 25.9
O=C1CC(c2ccccc2)n2nc(NC(=O)c3ccccc3)nc2N1 (configuration not stated) | -2.0 | 12.5 | 63.8* | -5.9
Cc1cccc(N=C2NN=C(c3ccccc3F)CS2)c1C | -2.1 | -7.2 | -10.5 | .
C[C@@H]1CN([C@H](C)CO)C(=O)c2cc(NC(=O)Nc3ccccc3)ccc2O[C@H]1CN(C)CC1CCCCC1 | . | . | . | -0.1
O=C(C[C@@H]1CC[C@@H]2[C@H](COC[C@@H](O)CN2C(=O)c2ccc3c(c2)OCO3)O1)NCCN1CCCCC1 | . | . | . | -3.0
C[C@H](CO)N1C[C@H](C)[C@@H](CN(C)Cc2ccccc2)Oc2c(NC(=O)Nc3ccccc3)cccc2C1=O | . | . | . | 2.4
CCCC#Cc1ccc2c(c1)O[C@H](CN(C)Cc1ccc3c(c1)OCO3)[C@H](C)CN([C@@H](C)CO)S2(=O)=O | . | . | . | -24.2
COC(=O)c1ccc(NC(=O)c2ccc3nc(C)sc3c2)cc1 | -1.6 | -68.3* | -72.2 | 35.0
CCOc1ccc(NC(=S)NNc2ccnc3cc(Cl)ccc23)cc1 | -13.1 | -8.6 | -4.9 | .
CN(C)S(=O)(=O)c1cccc(NC(=O)c2cc3ccccc3o2)c1 | -15.5 | 3.2 | 18.5 | 50.3*
O=C(COc1ccc(Cl)cc1Cl)OCn1nnc2ccccc2c1=O | 3.5 | 10.4 | -7.8 | .
COc1cccc(/C=C/C(=O)c2cccc([N+](=O)[O-])c2)c1OC | -2.3 | 21.2 | 58.2* | .
CC(C)(C)c1ccc(/C=C/C(=O)Nc2ccncc2)cc1 | -1.9 | 39.8 | 56.0* | .
C[C@@H]1CN([C@H](C)CO)C(=O)c2cccc(NS(=O)(=O)c3cccs3)c2O[C@H]1CN(C)C(=O)Nc1ccc(C(F)(F)F)cc1 | . | . | . | -2.6
N#C/C(=C\c1cccs1)C(=O)Nc1nccs1 | -26.0 | 23.3 | 60.0* | 119.2*
COc1ccccc1NC(=O)c1sc2nc(N3CCOCC3)c3c(c2c1N)CCCC3 | 2.5 | 2.7 | 9.0 | -5.6
Clc1ccc(N2CCN(c3cnc4ccccc4n3)CC2)cc1 | 2.4 | 13.9 | 46.2 | 44.7*
SMILES | Vif inh | HSF1 inh | HSF1 activator | esBAF inh
COc1cc(C)ccc1OCc1cc(C(=O)N(Cc2c(C)nn(C)c2C)C2CC2)no1 | 1.7 | 23.6 | 39.0 | 60.7*
N#Cc1ccccc1OCC(=O)Nc1ccc2c(c1)OCCCO2 | -2.4 | 3.9 | -8.8 | 73.5*
Clc1ccccc1N=C1NN=C(c2cccs2)CS1 | -6.3 | -1.3 | 22.9 | 65.7*
COc1cc2c(cc1OC)CN(Cc1cc(=O)oc3c(C)c(C)ccc13)CC2 | 0.1 | 12.6 | 58.0* | .
O=C(CSc1ncnc2c1oc1ccccc12)c1cccs1 | 41.1 | 20.7 | 21.2 | 56.8*
CO[C@H]1CN(C)C(=O)c2cccc(C#N)c2OCC[C@H]2CC[C@H](OC)[C@@H](CN(C)C(=O)[C@H]1C)O2 | . | . | . | 8.8
Cc1cccc(-n2ncc3c(NCCCn4ccnc4)ncnc32)c1 | -2.7 | 3.1 | 22.6 | 49.0*
Cc1ccc(NC(=S)c2nc3ccccc3[nH]2)cc1 | -7.8 | -15.7 | -3.8 | 20.2
Cc1ccc2oc(C(Cl)(Cl)Cl)cc(=O)c2c1 | 5.1 | 45.1 | 52.3* | .
Cc1cc2c(cc1C)C(=O)CCC2 | -0.4 | . | . | -0.8
O=C(CCCN1C(=O)c2ccccc2C1=O)Nc1ccccc1 | -11.4 | 2.3 | -6.4 | -2.2
Cc1cc(NC(=O)c2ccco2)ncc1NC(=O)Cc1ccccc1 | -3.4 | 7.6 | 26.1 | 45.0*
CO[C@H]1CC[C@@H]2CCN(C)C(=O)[C@H](C)[C@H](OC)CN(C)C(=O)c3cccc(C#N)c3OC[C@H]1O2 | . | . | . | -4.9
CO[C@@H]1CN(C)C(=O)c2ccc(NC(=O)Nc3ccc4c(c3)OCO4)cc2OC[C@@H](C)N(C(C)=O)C[C@H]1C | . | . | . | 23.3
COc1ccc(OCCn2c(=O)sc3ccccc32)cc1 | 22.0 | 4.9 | 32.7 | .
Cc1ccc(/C=N/NC(=O)c2cccc(S(=O)(=O)Nc3ccccc3Cl)c2)o1 | -3.9 | 9.3 | 66.0* | -4.7
CCOC(=O)C(C)On1c(-c2ccc(Cl)cc2)nc2ccc([N+](=O)[O-])cc21 (configuration not stated) | 4.2 | 37.1 | 43.9 | .
Cc1cccc(OCCn2c(=O)sc3ccccc32)c1 | -1.3 | . | . | 68.2*
O=C(NC1CCCC1)[C@@H]1[C@@H](CO)[C@@H]2Cn3c(ccc(C4=CCCC4)c3=O)[C@H]1N2CC1CC1 | . | . | . | -4.8
CC(=O)N1[C@H](CO)[C@@H]2c3ccccc3N(C(=O)c3ccc(F)cc3)C[C@@H]21 | . | . | . | -0.4
O=C(Nc1ccccc1C(=O)OCC(=O)c1c[nH]c2ccccc12)c1ccco1 | -10.6 | 71.1 | 104.9* | .
Cn1c(SCc2cccc(C(F)(F)F)c2)nnc1-c1ccco1 | -2.9 | 9.0 | 58.7* | 3.2
COc1ccc(OC)c(-c2cc(C(=O)NC3CCCC3)c3ccccc3n2)c1 | -9.6 | 4.9 | 1.8 | -11.6
Cc1nn(C)cc1S(=O)(=O)Nc1ccc2c(c1)OCCO2 | -2.2 | -63.0* | -68.7 | .
CC(C)c1ccccc1NC(=O)COc1ccc2c(=O)c(Oc3ccc4ccccc4c3)coc2c1 | . | 3.9 | 14.9 | .
CCCn1cnc2cc(NCc3ccccc3O)ccc21 | -8.7 | -9.1 | -0.9 | 57.0*
Nc1cc(-c2ccco2)no1 | 4.1 | 36.7 | 71.9* | 3.9
COc1ccc(-c2noc(Cc3cccs3)n2)cc1 | -16.3 | 23.3 | 26.7 | 54.6*
Cc1nc(C)c(-c2csc(Nc3ncccc3C)n2)s1 | -14.8 | 33.9 | 61.0* | 54.7*
